Hits are enriched below; roughly 2.4% of the tested compounds scored in any of these assays.
Pf Dd2 inh: inhibitors of Plasmodium falciparum Dd2 growth | P. falciparum Dd2 growth, SYBR Green, 72 h; hits give low values | actives 2.3% (n = 94,000) | activity change, % at 10 µM; in the data active = activity change below about -80%
C diff HTS: blocks growth of Clostridium difficile; Clostridium difficile clinical isolate growth, OD600, 24 h; hits give low values; growth activity, negative = inhibition, % at 16 µg/mL (by protocol); AID 1259249; actives 0.25% (n = 86,000);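 active = mean growth activity at or below -80% and every replicate also at or below -80%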;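 note: 0% = DMSO wells and -100% = levofloxacin 16 µg/mL wells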
* hit, by the source's call; ! = not confirmed by another sample.

For Cc1ccc(S(=O)(=O)N(C)C[C@@H]2OCCCC[C@@H](C)Oc3ccc(NC(=O)Cc4ccccc4)cc3C(=O)N([C@H](C)CO)C[C@@H]2C)cc1 the results were Pf Dd2 inh -81*.
C[C@@H]1CN([C@H](C)CO)C(=O)c2cc(C#Cc3cccc(F)c3)cnc2O[C@@H]1CN(C)C(=O)C1CCC1 was read as Pf Dd2 inh -71 and C diff HTS 7.
`O=C(C[C@H]1C[C@H]2c3cc(NC(=O)Cc4ccncc4)ccc3O[C@H]2[C@@H](CO)O1)NCc1ccccc1` gave Pf Dd2 inh -33.
`C[C@@H]1CN([C@@H](C)CO)C(=O)c2cccc(NC(=O)CCCCCC(=O)Nc3ccccc3N)c2O[C@H]1CN(C)S(=O)(=O)c1ccc(Cl)cc1` gave Pf Dd2 inh -73 and C diff HTS -4.
`C[C@H](O)C#Cc1ccc2c(c1)O[C@@H](CN(C)CC1CC1)[C@H](C)CN([C@@H](C)CO)S2(=O)=O` gave Pf Dd2 inh -38 and C diff HTS 1.
For Cc1noc(C)c1S(=O)(=O)Nc1ccc2c(c1)CC(=O)N([C@@H](C)CO)C[C@@H](C)[C@@H](CN(C)CC1CCCCC1)O2 the results were Pf Dd2 inh -12 and C diff HTS 0.
Cc1ccc(S(=O)(=O)N(C)C[C@H]2OCCCC[C@H](C)Oc3ccc(NC(=O)c4ccccc4)cc3C(=O)N([C@@H](C)CO)C[C@H]2C)cc1 was read as Pf Dd2 inh -86*.
`Cc1ccc(S(=O)(=O)N(C)C[C@H]2Oc3ccc(NC(=O)c4ccncc4)cc3C(=O)N([C@H](C)CO)C[C@H]2C)cc1` gave Pf Dd2 inh 23 and C diff HTS -2.
CO[C@H]1CN(C)C(=O)c2cc(NC(=O)Nc3ccc(Cl)cc3)ccc2OC[C@H](C)NC[C@@H]1C was read as Pf Dd2 inh 22 and C diff HTS -4.
Screening CN1C(=O)c2cc(NS(=O)(=O)c3ccc(F)cc3)ccc2OC[C@H]2O[C@@H](CC(=O)O)CC[C@@H]21 returned Pf Dd2 inh 1 and C diff HTS -9.
COc1ccccc1NC(=O)N(C)C[C@H]1OCc2ccccc2-c2ccccc2C(=O)N([C@@H](C)CO)C[C@@H]1C was read as Pf Dd2 inh -39 and C diff HTS -1.
Screening C[C@H]1CCCCO[C@@H](CN(C)S(=O)(=O)c2cccs2)[C@@H](C)CN([C@@H](C)CO)C(=O)c2cc(NS(=O)(=O)c3ccccc3)ccc2O1 returned Pf Dd2 inh -68 and C diff HTS -5.
COc1ccc2c3c([nH]c2c1)[C@H](CO)N(C(=O)Nc1ccccc1F)CC31CCN(C(=O)C2CC2)CC1 was read as Pf Dd2 inh -63 and C diff HTS -2.
Screening COc1ccc(NC(=O)Nc2ccc3c(c2)C(=O)N([C@H](C)CO)C[C@@H](C)[C@H](CN(C)S(=O)(=O)c2ccccc2)OCCCC[C@@H](C)O3)cc1 returned Pf Dd2 inh -83* and C diff HTS -4.
C[C@@H]1CN([C@H](C)CO)C(=O)Cc2cc(NC(=O)Nc3ccc(F)cc3)ccc2O[C@@H]1CN(C)Cc1ccccc1 was read as Pf Dd2 inh -34 and C diff HTS 9.
Screening Cc1ccccc1S(=O)(=O)N1CC[C@H]2[C@H](CO)Nc3ccc(-c4ccccc4)cc3[C@H]21 returned Pf Dd2 inh 17 and C diff HTS 66.
For O=C(C[C@H]1CC[C@H]2[C@@H](COC[C@H](O)CN2C(=O)c2ccccc2F)O1)NCc1ccc(-c2ccccc2)cc1 the results were Pf Dd2 inh -55 and C diff HTS -3.
C[C@H](CO)N1C[C@H](C)[C@@H](CN(C)S(=O)(=O)c2ccc(Cl)cc2)Oc2ccc(NC(=O)CCCCCC(=O)Nc3ccccc3N)cc2C1=O was read as Pf Dd2 inh -86* and C diff HTS -6.
CC(C)CC#Cc1ccc2c(c1)O[C@@H](CN(C)C(=O)c1ccccc1F)[C@H](C)CN([C@@H](C)CO)S2(=O)=O was read as Pf Dd2 inh -82* and C diff HTS 4.
Screening COc1ccc(NC(=O)Nc2ccc3c(c2)C(=O)N([C@H](C)CO)C[C@@H](C)[C@H](CN(C)S(=O)(=O)c2ccc(F)cc2)OCCCC[C@@H](C)O3)cc1 returned Pf Dd2 inh -82* and C diff HTS 1.
COc1ccccc1C#Cc1ccc2c(c1)[C@H]1[C@H](CCN1C(=O)c1ccncc1)[C@H](CO)N2 was read as Pf Dd2 inh -52 and C diff HTS -100*.
`O=C(c1ccccn1)N1CC(=O)N2[C@H](CO)[C@@H](c3ccc(C#CCc4ccccc4)cc3)[C@@H]2C1` gave Pf Dd2 inh inconclusive and C diff HTS 3.
`COc1cccc(C#Cc2ccc([C@@H]3[C@H](CO)N4C(=O)CN(C(=O)c5ccccc5)C[C@@H]34)cc2)c1` gave Pf Dd2 inh -16 and C diff HTS -2.
CCCNC(=O)N(C)C[C@@H]1Oc2cc(C#CC3CC3)ccc2S(=O)(=O)N([C@@H](C)CO)C[C@@H]1C was read as Pf Dd2 inh -26 and C diff HTS -6.
For COc1cccc(NC(=O)N2C[C@H](O)COC[C@H]3O[C@@H](CC(=O)NC4Cc5ccccc5C4)CC[C@@H]32)c1 the results were Pf Dd2 inh 13 and C diff HTS -4.
For C[C@@H]1CCCCO[C@H](CN(C)Cc2ccc(C(F)(F)F)cc2)[C@@H](C)CN([C@@H](C)CO)C(=O)c2cc(NC(=O)Nc3ccccc3)ccc2O1 the results were Pf Dd2 inh -82* and C diff HTS 6.
For C[C@H](CO)N1C[C@H](C)[C@@H](CN(C)Cc2ccccc2)Oc2c(NC(=O)Nc3ccc(C(F)(F)F)cc3)cccc2C1=O the results were Pf Dd2 inh -7 and C diff HTS 13.
For Cc1ccccc1S(=O)(=O)N(C)C[C@H]1OCc2ccccc2-c2c(n(C)c3ccccc23)C(=O)N([C@H](C)CO)C[C@@H]1C the results were Pf Dd2 inh -64.
For CCCC#Cc1ccc2c(c1)O[C@H](CN(C)Cc1ccc3c(c1)OCO3)[C@H](C)CN([C@@H](C)CO)S2(=O)=O the results were Pf Dd2 inh -79 and C diff HTS 15.
C[C@@H]1CCCCO[C@H](CN(C)C(=O)Nc2ccc3c(c2)OCO3)[C@H](C)CN([C@H](C)CO)C(=O)c2cc(NC(=O)Nc3ccc(C(F)(F)F)cc3)ccc2O1 was read as Pf Dd2 inh -89* and C diff HTS 7.
For C[C@@H]1CCCCO[C@H](CN(C)C(=O)Nc2ccccc2)[C@@H](C)CN([C@H](C)CO)C(=O)c2cc(NC(=O)C3CCCCC3)ccc2O1 the results were Pf Dd2 inh -11 and C diff HTS 4.
Screening CO[C@@H]1CN(C)C(=O)c2cc(NC(=O)c3nc4ccccc4s3)ccc2OC[C@@H](C)N(Cc2ccncc2)C[C@H]1C returned Pf Dd2 inh -87* and C diff HTS 34.
For COc1ccc(S(=O)(=O)Nc2ccc3c(c2)CC(=O)N([C@H](C)CO)C[C@@H](C)[C@H](CN(C)S(=O)(=O)c2ccccc2)O3)cc1 the results were Pf Dd2 inh 8 and C diff HTS -15.
COc1ccccc1C#Cc1ccc([C@@H]2[C@@H](CO)N3CCCCN(CCC(F)(F)F)C[C@H]23)cc1 was read as Pf Dd2 inh -82* and C diff HTS 57.
O=C(C[C@@H]1CC[C@@H]2[C@H](COC[C@@H](O)CN2C(=O)Nc2ccc(Cl)c(Cl)c2)O1)NCc1ccncc1 was read as Pf Dd2 inh -8 and C diff HTS -96*!.

Assay outcomes: PubChem BioAssay, Broad Institute
